# Reference: ChEMBL document CHEMBL2218924, “A broad activity screen in support of a chemogenomic map for kinase signalling research and drug discovery” (Biochem J, 2013)
# Key:
# [1] = target: Calcium/calmodulin-dependent protein kinase type 1 (Homo sapiens) (UniProt Q14012); conditions: at 1 µM
# [2] = target: Calcium/calmodulin-dependent protein kinase type 1 (Homo sapiens) (UniProt Q14012); conditions: at 10 µM
# [3] = target: Calcium/calmodulin-dependent protein kinase type II subunit beta (Homo sapiens) (UniProt Q13554); conditions: at 1 µM
# Calcium/calmodulin-dependent protein kinase type II subunit beta (Homo sapiens), sequence (Q13554 whole entry): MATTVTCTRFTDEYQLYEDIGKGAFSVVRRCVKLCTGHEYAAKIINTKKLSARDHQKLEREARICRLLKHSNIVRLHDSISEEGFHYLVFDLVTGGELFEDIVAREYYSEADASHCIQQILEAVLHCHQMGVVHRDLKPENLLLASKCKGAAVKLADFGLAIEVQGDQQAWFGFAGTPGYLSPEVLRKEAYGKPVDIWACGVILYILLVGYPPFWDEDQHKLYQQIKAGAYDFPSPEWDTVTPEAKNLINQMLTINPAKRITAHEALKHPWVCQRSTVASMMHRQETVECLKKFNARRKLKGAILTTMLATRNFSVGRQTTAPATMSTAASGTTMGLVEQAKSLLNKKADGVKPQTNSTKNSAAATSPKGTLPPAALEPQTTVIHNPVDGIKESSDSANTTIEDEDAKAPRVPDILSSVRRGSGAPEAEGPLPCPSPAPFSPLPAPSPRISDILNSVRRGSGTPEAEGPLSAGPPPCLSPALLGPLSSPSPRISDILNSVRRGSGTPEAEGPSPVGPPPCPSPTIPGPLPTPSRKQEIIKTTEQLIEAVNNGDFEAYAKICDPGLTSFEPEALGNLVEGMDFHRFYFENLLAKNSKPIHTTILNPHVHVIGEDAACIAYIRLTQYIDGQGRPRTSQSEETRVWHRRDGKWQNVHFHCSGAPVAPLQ
# [4] = target: Calcium/calmodulin-dependent protein kinase type II subunit beta (Homo sapiens) (UniProt Q13554); conditions: at 10 µM
# [5] = target: Calcium/calmodulin-dependent protein kinase type II subunit gamma (Homo sapiens) (UniProt Q13555); conditions: at 1 µM
# Calcium/calmodulin-dependent protein kinase type II subunit gamma (Homo sapiens), sequence (Q13555 whole entry): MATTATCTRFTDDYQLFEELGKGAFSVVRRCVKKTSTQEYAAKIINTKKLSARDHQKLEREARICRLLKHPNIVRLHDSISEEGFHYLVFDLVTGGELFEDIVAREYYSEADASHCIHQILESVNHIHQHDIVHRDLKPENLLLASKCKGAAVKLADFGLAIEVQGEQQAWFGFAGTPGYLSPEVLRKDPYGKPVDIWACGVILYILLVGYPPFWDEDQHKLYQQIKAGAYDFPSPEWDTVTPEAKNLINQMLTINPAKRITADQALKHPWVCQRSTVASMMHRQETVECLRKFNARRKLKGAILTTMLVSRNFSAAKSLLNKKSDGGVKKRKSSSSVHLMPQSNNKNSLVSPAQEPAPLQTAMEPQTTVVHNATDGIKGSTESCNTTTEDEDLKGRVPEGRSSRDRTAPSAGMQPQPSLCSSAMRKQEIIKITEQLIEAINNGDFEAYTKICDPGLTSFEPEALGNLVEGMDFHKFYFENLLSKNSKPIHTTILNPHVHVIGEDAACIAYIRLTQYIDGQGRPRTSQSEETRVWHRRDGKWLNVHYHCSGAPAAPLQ
# [6] = target: Calcium/calmodulin-dependent protein kinase type II subunit gamma (Homo sapiens) (UniProt Q13555); conditions: at 10 µM
# [7] = target: Calcium/calmodulin-dependent protein kinase type II subunit delta (Homo sapiens) (UniProt Q13557); conditions: at 1 µM
# Calcium/calmodulin-dependent protein kinase type II subunit delta (Homo sapiens), sequence (Q13557 whole entry): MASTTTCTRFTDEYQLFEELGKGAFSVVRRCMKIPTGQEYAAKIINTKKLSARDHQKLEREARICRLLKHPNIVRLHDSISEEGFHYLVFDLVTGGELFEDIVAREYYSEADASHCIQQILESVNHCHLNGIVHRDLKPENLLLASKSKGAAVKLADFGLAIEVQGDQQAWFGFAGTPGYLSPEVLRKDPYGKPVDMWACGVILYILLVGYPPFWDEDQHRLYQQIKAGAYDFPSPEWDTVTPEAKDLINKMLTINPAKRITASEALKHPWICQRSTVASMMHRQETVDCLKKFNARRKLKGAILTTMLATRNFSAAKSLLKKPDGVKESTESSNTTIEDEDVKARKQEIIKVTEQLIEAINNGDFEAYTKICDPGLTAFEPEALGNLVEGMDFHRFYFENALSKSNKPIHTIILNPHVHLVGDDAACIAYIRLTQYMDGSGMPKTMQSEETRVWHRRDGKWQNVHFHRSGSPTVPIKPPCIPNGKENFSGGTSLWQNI
# [8] = target: Calcium/calmodulin-dependent protein kinase type II subunit delta (Homo sapiens) (UniProt Q13557); conditions: at 10 µM
# [9] = target: T1, Calcium/calmodulin-dependent protein kinase type IV (Homo sapiens) (UniProt Q16566); conditions: at 1 µM
# T1 sequence (whole entry): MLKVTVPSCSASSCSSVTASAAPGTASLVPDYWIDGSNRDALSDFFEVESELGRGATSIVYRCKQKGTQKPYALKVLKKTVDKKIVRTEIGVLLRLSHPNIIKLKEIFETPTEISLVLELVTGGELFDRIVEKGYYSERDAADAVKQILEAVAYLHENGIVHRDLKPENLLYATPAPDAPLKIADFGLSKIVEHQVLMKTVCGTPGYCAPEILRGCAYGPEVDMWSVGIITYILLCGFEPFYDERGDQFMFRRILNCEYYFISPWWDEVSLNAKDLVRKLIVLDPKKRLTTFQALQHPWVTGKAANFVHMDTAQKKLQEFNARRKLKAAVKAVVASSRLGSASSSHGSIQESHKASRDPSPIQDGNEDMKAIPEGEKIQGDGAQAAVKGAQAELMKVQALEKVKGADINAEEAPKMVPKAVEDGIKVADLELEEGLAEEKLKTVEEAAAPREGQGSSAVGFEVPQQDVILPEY
# [10] = target: T1, Calcium/calmodulin-dependent protein kinase type IV (Homo sapiens); conditions: at 10 µM
# [11] = target: Death-associated protein kinase 1 (Homo sapiens) (UniProt P53355); conditions: at 10 µM
# Death-associated protein kinase 1 (Homo sapiens), sequence (P53355 whole entry, looked up): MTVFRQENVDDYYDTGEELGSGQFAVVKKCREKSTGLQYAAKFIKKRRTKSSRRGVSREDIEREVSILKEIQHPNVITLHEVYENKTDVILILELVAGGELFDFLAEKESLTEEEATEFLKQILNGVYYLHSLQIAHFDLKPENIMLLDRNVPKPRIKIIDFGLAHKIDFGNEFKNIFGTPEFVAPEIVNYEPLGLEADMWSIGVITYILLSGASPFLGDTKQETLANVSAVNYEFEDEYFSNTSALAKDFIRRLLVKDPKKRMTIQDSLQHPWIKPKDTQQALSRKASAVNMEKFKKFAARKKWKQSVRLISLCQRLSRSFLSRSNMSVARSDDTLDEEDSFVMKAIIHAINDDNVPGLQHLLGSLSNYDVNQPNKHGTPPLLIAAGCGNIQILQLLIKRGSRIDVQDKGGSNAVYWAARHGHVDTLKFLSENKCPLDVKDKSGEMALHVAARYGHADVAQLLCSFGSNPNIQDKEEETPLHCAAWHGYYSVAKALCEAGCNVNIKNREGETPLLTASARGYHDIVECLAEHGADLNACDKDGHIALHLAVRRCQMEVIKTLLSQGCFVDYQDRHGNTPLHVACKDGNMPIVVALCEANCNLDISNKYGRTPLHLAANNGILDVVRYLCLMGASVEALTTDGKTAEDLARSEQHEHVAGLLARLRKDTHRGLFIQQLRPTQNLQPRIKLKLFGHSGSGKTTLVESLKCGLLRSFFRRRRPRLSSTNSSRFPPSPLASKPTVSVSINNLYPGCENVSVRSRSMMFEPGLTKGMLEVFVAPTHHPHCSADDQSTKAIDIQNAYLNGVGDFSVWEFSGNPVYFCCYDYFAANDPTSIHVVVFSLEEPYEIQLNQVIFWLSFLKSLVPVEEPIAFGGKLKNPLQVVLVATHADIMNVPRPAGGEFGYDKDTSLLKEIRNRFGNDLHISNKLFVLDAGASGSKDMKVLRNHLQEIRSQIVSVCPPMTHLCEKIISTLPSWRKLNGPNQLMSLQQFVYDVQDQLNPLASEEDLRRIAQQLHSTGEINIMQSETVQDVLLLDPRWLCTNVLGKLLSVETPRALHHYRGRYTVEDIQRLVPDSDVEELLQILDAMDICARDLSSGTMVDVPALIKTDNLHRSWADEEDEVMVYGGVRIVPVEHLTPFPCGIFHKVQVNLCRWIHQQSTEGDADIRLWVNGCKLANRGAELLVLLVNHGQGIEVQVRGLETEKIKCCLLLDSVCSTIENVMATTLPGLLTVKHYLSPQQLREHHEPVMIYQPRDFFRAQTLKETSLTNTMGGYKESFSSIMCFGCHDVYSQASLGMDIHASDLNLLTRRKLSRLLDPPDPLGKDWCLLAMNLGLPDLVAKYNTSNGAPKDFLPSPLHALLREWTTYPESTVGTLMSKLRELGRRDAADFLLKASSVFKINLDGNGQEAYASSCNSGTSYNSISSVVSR
# [12] = target: Death-associated protein kinase 2 (Homo sapiens) (UniProt Q9UIK4); conditions: at 1 µM
# Death-associated protein kinase 2 (Homo sapiens), sequence (Q9UIK4 whole entry, looked up): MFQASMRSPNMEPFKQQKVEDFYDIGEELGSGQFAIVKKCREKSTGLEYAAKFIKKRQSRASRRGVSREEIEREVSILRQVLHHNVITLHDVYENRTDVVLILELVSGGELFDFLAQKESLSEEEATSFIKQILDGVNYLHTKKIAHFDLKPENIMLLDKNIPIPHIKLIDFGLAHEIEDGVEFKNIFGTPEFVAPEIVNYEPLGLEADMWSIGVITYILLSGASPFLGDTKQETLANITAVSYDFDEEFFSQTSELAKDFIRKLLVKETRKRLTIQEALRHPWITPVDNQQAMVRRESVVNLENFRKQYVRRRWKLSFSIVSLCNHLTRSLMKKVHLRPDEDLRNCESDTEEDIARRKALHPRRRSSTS
# [13] = target: Death-associated protein kinase 2 (Homo sapiens) (UniProt Q9UIK4); conditions: at 10 µM
# [14] = target: T2, Serine/threonine-protein kinase DCLK2 (Homo sapiens) (UniProt Q8N568); conditions: at 1 µM
# T2 sequence (whole entry): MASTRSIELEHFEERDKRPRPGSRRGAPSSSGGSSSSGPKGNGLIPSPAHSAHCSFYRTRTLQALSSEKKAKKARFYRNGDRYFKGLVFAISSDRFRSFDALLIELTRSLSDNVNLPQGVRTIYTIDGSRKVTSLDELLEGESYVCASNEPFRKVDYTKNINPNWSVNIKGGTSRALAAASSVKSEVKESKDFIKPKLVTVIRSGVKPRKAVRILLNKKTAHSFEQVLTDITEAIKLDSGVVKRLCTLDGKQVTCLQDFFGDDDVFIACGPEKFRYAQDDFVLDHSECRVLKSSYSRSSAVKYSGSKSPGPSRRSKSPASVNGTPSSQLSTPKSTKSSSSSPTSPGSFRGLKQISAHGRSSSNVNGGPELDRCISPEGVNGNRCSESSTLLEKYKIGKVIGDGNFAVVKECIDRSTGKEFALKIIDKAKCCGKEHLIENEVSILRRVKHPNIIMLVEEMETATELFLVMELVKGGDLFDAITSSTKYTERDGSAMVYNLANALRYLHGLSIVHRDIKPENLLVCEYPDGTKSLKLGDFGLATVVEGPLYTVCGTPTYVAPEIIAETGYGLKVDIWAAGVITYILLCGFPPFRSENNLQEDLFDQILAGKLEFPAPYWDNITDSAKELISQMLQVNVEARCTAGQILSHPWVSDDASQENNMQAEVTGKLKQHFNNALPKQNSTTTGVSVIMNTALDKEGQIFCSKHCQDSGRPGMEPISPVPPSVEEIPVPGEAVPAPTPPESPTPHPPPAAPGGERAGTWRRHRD
# [15] = target: T2, Serine/threonine-protein kinase DCLK2 (Homo sapiens); conditions: at 10 µM
# [16] = target: T3, Discoidin domain-containing receptor 2 (Homo sapiens) (UniProt Q16832); conditions: at 1 µM
# T3 sequence (whole entry): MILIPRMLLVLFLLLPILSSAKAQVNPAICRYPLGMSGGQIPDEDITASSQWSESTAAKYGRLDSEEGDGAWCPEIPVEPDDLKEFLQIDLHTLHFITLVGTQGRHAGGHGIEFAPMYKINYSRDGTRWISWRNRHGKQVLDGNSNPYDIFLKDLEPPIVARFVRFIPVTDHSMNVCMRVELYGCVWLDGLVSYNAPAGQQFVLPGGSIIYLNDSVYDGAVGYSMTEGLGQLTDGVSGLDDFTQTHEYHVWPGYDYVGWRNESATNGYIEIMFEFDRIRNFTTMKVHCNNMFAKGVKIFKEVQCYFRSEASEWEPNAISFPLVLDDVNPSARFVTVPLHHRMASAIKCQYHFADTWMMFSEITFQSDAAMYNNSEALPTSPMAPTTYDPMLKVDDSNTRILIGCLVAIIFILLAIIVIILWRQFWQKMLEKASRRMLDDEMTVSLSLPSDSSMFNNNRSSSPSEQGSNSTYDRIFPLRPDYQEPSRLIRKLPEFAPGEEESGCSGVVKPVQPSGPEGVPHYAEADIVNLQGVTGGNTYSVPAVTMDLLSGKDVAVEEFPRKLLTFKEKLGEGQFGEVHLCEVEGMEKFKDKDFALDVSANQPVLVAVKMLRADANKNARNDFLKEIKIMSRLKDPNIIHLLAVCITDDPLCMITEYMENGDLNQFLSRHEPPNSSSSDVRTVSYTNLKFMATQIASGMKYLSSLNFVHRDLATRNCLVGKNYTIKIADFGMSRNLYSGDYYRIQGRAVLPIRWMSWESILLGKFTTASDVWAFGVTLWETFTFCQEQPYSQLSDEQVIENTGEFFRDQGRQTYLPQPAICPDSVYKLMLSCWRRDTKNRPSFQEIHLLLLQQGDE
# [17] = target: T3, Discoidin domain-containing receptor 2 (Homo sapiens); conditions: at 10 µM
# [18] = target: T4, Myotonin-protein kinase (Homo sapiens) (UniProt Q09013); conditions: at 1 µM
# T4 sequence (whole entry): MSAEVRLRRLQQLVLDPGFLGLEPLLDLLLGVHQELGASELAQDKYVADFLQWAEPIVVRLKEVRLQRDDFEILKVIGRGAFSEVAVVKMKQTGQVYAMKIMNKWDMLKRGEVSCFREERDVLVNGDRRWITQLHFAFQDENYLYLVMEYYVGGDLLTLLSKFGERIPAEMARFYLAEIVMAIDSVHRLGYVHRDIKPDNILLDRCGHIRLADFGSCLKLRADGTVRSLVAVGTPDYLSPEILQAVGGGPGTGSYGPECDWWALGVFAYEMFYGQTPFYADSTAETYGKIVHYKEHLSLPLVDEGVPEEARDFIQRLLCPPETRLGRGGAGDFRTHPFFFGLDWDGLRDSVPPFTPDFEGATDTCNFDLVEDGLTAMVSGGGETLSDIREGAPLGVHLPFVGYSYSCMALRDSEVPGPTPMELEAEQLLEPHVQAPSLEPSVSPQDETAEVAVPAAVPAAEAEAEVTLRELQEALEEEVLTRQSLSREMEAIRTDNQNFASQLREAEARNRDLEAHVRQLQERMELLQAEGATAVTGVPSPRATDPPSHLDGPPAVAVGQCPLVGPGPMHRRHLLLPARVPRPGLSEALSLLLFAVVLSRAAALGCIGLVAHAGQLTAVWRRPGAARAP
# [19] = target: T4, Myotonin-protein kinase (Homo sapiens); conditions: at 10 µM
# [20] = target: T5, Serine/threonine-protein kinase 17A (Homo sapiens) (UniProt Q9UEE5); conditions: at 1 µM
# T5 sequence (whole entry): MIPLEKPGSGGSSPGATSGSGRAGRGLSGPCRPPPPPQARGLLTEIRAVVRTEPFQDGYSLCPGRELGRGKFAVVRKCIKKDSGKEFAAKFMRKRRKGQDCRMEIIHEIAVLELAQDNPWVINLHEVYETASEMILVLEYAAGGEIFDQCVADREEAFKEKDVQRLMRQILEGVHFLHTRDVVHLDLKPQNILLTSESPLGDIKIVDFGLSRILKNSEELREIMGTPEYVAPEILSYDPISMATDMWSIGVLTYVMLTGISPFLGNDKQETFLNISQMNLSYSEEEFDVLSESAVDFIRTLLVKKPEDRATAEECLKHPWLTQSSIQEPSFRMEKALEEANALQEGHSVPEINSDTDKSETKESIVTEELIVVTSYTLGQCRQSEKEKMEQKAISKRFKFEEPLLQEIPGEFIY
# Calcium/calmodulin-dependent protein kinase type 1 (Homo sapiens), sequence (Q14012 whole entry, looked up): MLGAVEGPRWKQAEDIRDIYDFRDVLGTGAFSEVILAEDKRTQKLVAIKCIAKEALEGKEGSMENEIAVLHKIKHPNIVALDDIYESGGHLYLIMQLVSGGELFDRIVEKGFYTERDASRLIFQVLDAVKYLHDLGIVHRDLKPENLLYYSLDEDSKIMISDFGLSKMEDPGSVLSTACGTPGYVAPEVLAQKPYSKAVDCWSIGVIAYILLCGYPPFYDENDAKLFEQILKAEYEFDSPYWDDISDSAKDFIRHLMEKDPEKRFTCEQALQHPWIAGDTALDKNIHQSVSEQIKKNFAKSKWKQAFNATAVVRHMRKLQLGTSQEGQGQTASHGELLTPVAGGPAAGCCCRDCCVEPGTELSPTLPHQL
SMILES,residual activity [1],residual activity [2],residual activity [3],residual activity [4],residual activity [5],residual activity [6],residual activity [7],residual activity [8],residual activity [9],residual activity [10],residual activity [11],residual activity [12],residual activity [13],residual activity [14],residual activity [15],residual activity [16],residual activity [17],residual activity [18],residual activity [19],residual activity [20]
O=C(Nc1cccc(Nc2cc(Nc3cccc(C(F)(F)F)c3)ncn2)c1)C1CC1,114%,57%,91%,86%,98%,74%,97%,67%,116%,94%,100%,91%,91%,92%,109%,81%,94%,100%,106%,81%
Cc1cccc(-c2[nH]c(C(C)(C)C)nc2-c2ccc3c(c2)OCO3)n1,–,–,93%,88%,–,99%,105%,99%,129%,88%,77%,–,–,86%,99%,–,98%,145%,143%,–
Cc1cncc2cccc(S(=O)(=O)N3CCCN(C(=O)CN)C[C@H]3C)c12,97%,63%,76%,49%,95%,64%,98%,60%,91%,22%,85%,90%,–,66%,35%,126%,94%,–,–,–
CCN(CC)C(=O)c1ccc(Nc2nc(OCC3CCCCC3)c3nc[nH]c3n2)cc1,70%,19%,98%,51%,102%,51%,–,49%,82%,28%,54%,96%,68%,–,99%,93%,66%,–,–,23%
N#C/C(=C(\N)Sc1ccc(N)cc1)c1ccccc1C(F)(F)F,83%,95%,79%,86%,90%,86%,62%,47%,107%,83%,78%,98%,103%,102%,99%,91%,108%,95%,85%,96%
N#CCCc1ccc2c(c1)-c1[nH]c3ccc([N+](=O)[O-])cc3c1CC(=O)N2,–,–,54%,32%,6%,1%,10%,3%,–,–,–,–,–,–,–,–,–,–,–,11%
N#CC(C#N)=C(N)/C(C#N)=C/c1ccc(O)cc1,–,–,96%,90%,116%,95%,–,–,–,–,92%,99%,97%,94%,47%,116%,97%,–,148%,91%
Cc1nc(-c2ccccc2)c(-c2ccncc2)o1,104%,89%,97%,86%,97%,83%,104%,81%,108%,112%,95%,99%,–,124%,113%,50%,36%,104%,102%,120%
